Only some compounds are listed: those with a hit (about 4.1% of all), similar ones and a draw of the others.
LEDGF integ inh: blocks HIV-1 LEDGF/p75-dependent DNA integration; TR-FRET IN-LEDGF/p75 DNA integration, Eu/Cy5; inhibition, % at 3.7 µM; 0.64% of 370,000 active; AID 743269;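 active = inhibition above the screen-wide mean plus 3 SD, cut at about 13% in these data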;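 note: signal is the Cy5 over europium emission ratio at 671 and 618 nm; 0% = plate median of compound wells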
ABHD5-PLIN5 inh: ABHD5-PLIN5 protein interaction inhibition; inhibition, % at 4 µM; Split G. princeps luciferase complementation, luminescence, 4 h; 0.78% of 360,000 active; AID 602281;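 active = inhibition above the mean inhibition across every tested compound plus 3 SD, cut at about 22% in these data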;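 note: 0% = DMSO only wells and the 100% control is not disclosed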
MBD2 DNA inh: inhibitors of human MBD2 binding to methylated oligonucleotide; Q9UBB5; TR-FRET; inhibition, % at 4.4 µM; 0.31% of 370,000 active; in the data active = inhibition above about 13%
PRMT1 inh: PRMT1 (human) inhibition, primary screen; Q99873; recombinant PRMT1, activity-based probe fluorescence polarization; inhibition, % at 2.79 µM; 1.3% of 370,000 active;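 active = inhibition above about 21% made by adding two undisclosed values, limit read from the data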
UHRF1 binding: blocks human UHRF1 binding to methylated DNA; Q96T88; UHRF1 binding to methylated oligo, TR-FRET; inhibition, % at 4.4 µM; 0.75% of 370,000 active; AID 687016; in the data active = inhibition above about 21%;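 note: UHRF1 SRA domain binding a hemimethylated CpG hairpin DNA probe; 0% = median of test compound wells and 100% = reference inhibitor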
rCAG binder: molecules binding r(CAG) RNA repeats; r(CAG) RNA repeat, TO-PRO-1 dye displacement fluorescence; inhibition, % at 3 µM; 1.3% of 370,000 active; AID 651821;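 active = inhibition above the plate cutoff, the mean of all test compounds on that plate plus 3 SD, cut at about 35% in these data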;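 note: 0% = DMSO alone and 100% = 100 µM mitoxantrone as full dye displacement; higher means more dye released from RNA so lower well fluorescence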
Starred values were filed as active, the others as inactive; / = not tested or not shown.

SMILES	LEDGF integ inh	ABHD5-PLIN5 inh	MBD2 DNA inh	PRMT1 inh	UHRF1 binding	rCAG binder
O=C(O)C1=C(C(=O)Nc2cc(C(F)(F)F)ccc2Cl)CCCC1	-3	4	-1	-1	29*	1
COc1ccc(N=C2NC(=O)/C(=C/c3ccco3)S2)cc1	12	6	-2	6	-3	31
Cc1ccc(S(=O)(=O)N2CCCC(C(=O)Nc3c(C)n(C)n(-c4ccccc4)c3=O)C2)cc1 (configuration not stated)	3	/	-1	2	-1	-1
Cc1ccc(-n2c(-c3nn(C)cc3Cl)n[nH]c2=S)cc1	1	-6	3	0	21*	0
O=C(Nc1ccc(Cl)c(C(F)(F)F)c1)C1Cc2c(-c3ccccc3)ccnc2O1 (configuration not stated)	-1	-7	-1	-3	0	6
COc1nc(N)c(S(=O)(=O)c2ccccc2)cc1C#N	-4	-2	0	-2	23*	4
Cc1sc2nc(COC(=O)c3c(F)cccc3F)[nH]c(=O)c2c1C	-1	1	4	-6	38*	-2
Brc1ccc(CSc2nnc3ccccn23)cc1	0	4	7	-2	33*	-3
COc1ccc(Nc2cccc3ccccc23)cc1	3	-17	3	6	21*	3
NC(=S)N=Nc1c(O)[nH]c2ccc(F)cc12	0	-2	-11	8	-12	1
COc1cccc(C(=O)N[C@H](C(=O)N2CCC[C@H]2C(=O)NCc2ccccc2)C2CCCCC2)c1	0	/	1	3	1	0
C=CCn1c(COc2ccc(C)cc2)nnc1SCC(=O)Nc1ccc(Oc2ccccc2)cc1	-4	/	1	1	0	6
O=C(C=Cc1ccc(O)c(O)c1)NCC(=O)NC(Cc1ccccc1)C(=O)O (configuration not stated)	-5	/	3	3	2	2
O=[N+]([O-])c1ccc2c(c1)N([O-])C1(CCCCC1)[N+]2=O	8	/	-3	14	-2	35*
CCCC(=O)C1=C(O)C(C(=O)OC)C(C)(C)CC1=N (configuration not stated)	-2	-3	-1	-3	21*	-2
CCCCn1c(N)c(N(CCOC)C(=O)c2cc(-c3ccco3)nc3ccccc23)c(=O)[nH]c1=O	8	6	1	14	11	19
Brc1ccc2c(c1)-c1ccccc1C1=NCCN12	-3	7	13	3	-11	6
CC(C)(C)OC(=O)NCCc1ccccc1/C=C/S(=O)(=O)NCc1ccccc1	-3	/	-2	1	-2	3
O=C(Nc1ccccc1Cl)O[C@@H]1CC[C@@]23CCCN2C(=O)CCC[C@H]3C1	0	/	-5	-2	2	/
N#CCC(=O)N/N=C/c1cc(-c2ccccc2)n(-c2ccc(Cl)cc2)c1-c1ccccc1	-3	/	7	1	38*	7
C=CCN1CC(COc2ccc(OC)cc2)OCCS1(=O)=O (configuration not stated)	-4	/	0	-2	0	1
CC(C)(C)Cc1c(-c2ccccc2)nc2ccc(Cl)cn12	-4	-5	9	3	21*	-1
O=C(CSc1nc(O)c(Cc2ccccc2)c(=O)[nH]1)Nc1ccccc1	4	-4	-6	16	-2	6
O=C(/C=C(\Nc1cccc(F)c1)c1ccccc1)c1ccccc1	-1	/	0	-1	0	3
COCCNC(=O)C(C)OC(=O)C1=Cc2ccccc2OC1 (configuration not stated)	6	2	-7	-8	-1	-3
SMILES	LEDGF integ inh	ABHD5-PLIN5 inh	MBD2 DNA inh	PRMT1 inh	UHRF1 binding	rCAG binder
CC(C)[C@H]1Cn2nnc(-c3ccccc3)c2Cn2c3ccccc3c(=O)n21	2	/	-1	-2	1	3
C#CCNC(=O)C[C@H]1C(=O)N(Cc2ccc(OC)cc2)C2=CCCC[C@@]21C(=O)OCC	-3	/	-3	-2	-1	0
O=C(/C=C1\NC2(CCCC2)Cc2ccccc21)N1CCOCC1	-1	2	-4	27*	0	0
CC1CCCN(C(=O)Cn2nnc(-c3ccc([N+](=O)[O-])cc3)n2)C1 (configuration not stated)	-2	3	1	0	29*	-4
COc1ccc(N2C(=O)CC(C3CCCO3)C2=O)cc1 (configuration not stated)	3	-2	-1	0	0	-1
COc1ccc(CNC(=O)c2cc(S(=O)(=O)N3CCCCC3)ccc2N2CCOCC2)cc1OC	-3	-2	1	2	30*	1
Cc1cc(C)c2c(-n3cccc3)c(C(=O)NNS(=O)(=O)c3ccc(Cl)cc3)sc2n1	2	-3	-6	0	0	35*
CCOC(=O)c1c(NC(C)=O)sc2c(O)c(Br)cc(Br)c12	0	6	-3	10	-2	44*
c1ccc2oc(C3=NNC(=NC4CC4)SC3)cc2c1	2	-23	-5	36*	-8	12
CC(CNC(=O)[C@@H](Cc1ccccc1)NC(=O)[C@H]1O[C@@H](n2cnc3c(=O)[nH]c(N)nc32)[C@H](O)[C@@H]1O)c1ccccc1 (some centres not stated)	-1	/	-1	-1	1	8
CCn1c(SC(C)C(=O)O)nc2sc3c(c2c1=O)CCC3 (configuration not stated)	11	-10	10	9	28*	20
Cc1cc(NC(=O)c2ccccc2F)nc2c1c(=O)oc1ccccc12	1	-8	1	2	22*	5
O=C(Nc1nc(-c2ccccc2)cs1)c1ccc(=O)[nH]c1	4	5	0	-1	4	8
COc1cc(Cl)cc(/C=C/c2ccc3ccccc3n2)c1OC(C)=O	1	-1	2	-2	0	1
Cc1cccc(N=Cc2cc3c(cc2[N+](=O)[O-])OCO3)c1	14*	-6	-6	17	-5	20
O=C1CCCc2oc3c(c21)CCCC3	-6	-1	12	5	23*	-5
CCOC(=O)C1=NOC(C(=O)NC2CCCC2)(C(=O)C2CC2)C1 (configuration not stated)	-4	/	-1	3	2	4
COc1ccc(/C=N/n2c(-c3n[nH]c4c3CCC4)n[nH]c2=S)cc1OC	3	-2	-2	-2	2	3
Cc1ccc(C(=O)Oc2ccc(/C=C3\C(=N)N4N=C(N5CCOCC5)SC4=NC3=O)cc2)cc1	2	4	-5	-2	-2	28
CNC(=S)NNC(=O)c1ccccc1Br	3	-7	-2	-2	21*	-2
CC(C)(C)Cc1c(-c2ccc(F)cc2)nc2ccc(Br)cn12	1	-18	-3	-2	21*	0
